This passage reports outcome and AC50 results from PubChem BioAssay (EPA / NIEHS).

SMILES strings stand for the structures. Active and inactive are the calls of the source. The calls were made as follows: active = hit-call score of the fitted dose curve at least 0.9, where 1 is the maximum; inactive = score below 0.9.

Read-out in the experiment: CYP2C8 (gene 1558)
Nature of the experiment: LTEA_HepaRG_CYP2C8: Life Technologies and Expression Analysis (LTEA) Assay for CYP2C8 using HepaRG (AID 2283483). The following applies: mRNA level, 48 h; actives raise or lower the signal. The gist of the method:
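HepaRG (human liver line), 48 h chemical exposure, 8-pt half-log series from 100 uM, 0.5% DMSO vehicle. Readout: CYP2C8 transcript by qRT-PCR, housekeeping-normalized. Bidirectional fit vs DMSO baseline.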
Consider `CC(C)(O)c1coc(S(=O)(=O)NC(=O)Nc2c3c(cc4c2CCC4)CCC3)c1`, for which the molecule was called inactive.
Turning to `Cn1cnc([N+](=O)[O-])c1Sc1ncnc2nc[nH]c12`, the AC50 (commonly the concentration giving half of the maximal activity seen) was 7.61 µM (active).
Turning to `CC[C@H](C)C(=O)O[C@H]1C[C@@H](C)C=C2C=C[C@H](C)[C@H](CC[C@@H]3C[C@@H](O)CC(=O)O3)[C@H]21`, the outcome was inactive.
In the case of `CCOCCOCCOCCO`, the molecule was classed as inactive.
On to `O=C(CCCCCCCCc1cccnc1)N1CCC(C=C(c2ccccc2)c2ccccc2)CC1`, for which the AC50 is 29.7 µM (active).
In the case of `CCOC(=O)CC(CC(=O)OCC)(OC(C)=O)C(=O)OCC`, the outcome was inactive.
For `Cc1ccc(C)c(O)c1`, the molecule was called inactive.
As to `CCCCC(CC)COC(=O)CCCCCCCCC(=O)OCC(CC)CCCC` (configuration not stated), the molecule was classed as inactive.
Take `O=C(O)c1cc(N=Nc2ccc(S(=O)(=O)Nc3ccccn3)cc2)ccc1O`: the result was inactive.
`CCN(C(=O)c1cc(C)cc(OC[C@H](C)Nc2ccncc2)c1)C(C)C`: the AC50 is 58.4 µM (active).
For the molecule `CC(=O)OC[C@H]1O[C@@](COC(C)=O)(O[C@H]2O[C@H](COC(C)=O)[C@@H](OC(C)=O)[C@H](OC(C)=O)[C@H]2OC(C)=O)[C@@H](OC(C)=O)[C@@H]1OC(C)=O`, the result was inactive.
On the same count and under the same terms, the value for `CCCCCCc1ccc(O)cc1O` was “inactive”.
As to `CN(C)c1ccc(Cc2ccc(N(C)C)cc2)cc1`, the AC50 is 90.6 µM (active).
`Cc1[nH]cnc1C[C@H]1CCc2c(C)c3ccccc3n2C1=O`: the AC50 was 22.9 µM (active).
For the molecule `O=C(O)c1cccc(Oc2ccccc2)c1`, the call was inactive.
Take `CC(C)=CCCC(C)=CC=O`: the outcome was inactive.
For `O=C(NS(=O)(=O)/C=C/c1ccccc1)c1ccc(F)cc1Cl`, the molecule was called inactive.
